Reference: PubChem BioAssay (Tox21)
Records with an inconclusive call do not appear. Calls of active or inactive are those of the source. Unless noted, calls follow the shape of the dose curve; as a rule, active = well fitted curve in the direction sought with a large enough effect in the repeat runs; inconclusive = weak or mixed curves; inactive = no such curve, though single readings can be large; an effect the other way counts as inactive or inconclusive.

Columns and labels:
[1] = A CellTox Green Cytotoxicity Assay to monitor cytotoxicity in HepG2 cells - 8 hour (AID 1224890); also: nearly all actives have a fitted effect of over 45% in size
How it was run: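 HepG2, 600 cells/well premixed w/ CellTox Green; 5 h settle, 37 C/5% CO2; pintool cpd add (DMSO); 37 C, 40 h; fluorescence read at 0, 8, 16, 24, 32, 40 h.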

[2] = qHTS assay to identify small molecule antagonists of the androgen receptor (AR) signaling pathway using the MDA cell line in the presence of 0.5 nM R1881 - cell viability counter screen (AID 1259242); also: nearly all actives have a fitted effect of over 45% in size
How it was run: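 Live-cell protease fluorescence, CellTiter-Fluor, 30 min at 37C. Cells: MDA-kb2, 3,000/well, preincubated 5 hr. Compounds plus 0.5 nM R1881 final, 16 hr, 37C, 0% CO2.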

[3] = target: Estrogen receptor (Homo sapiens) (UniProt P03372); test: qHTS assay to identify small molecule antagonists of the estrogen receptor alpha (ER-alpha) signaling pathway using the BG1 cell line in the presence of 0.1 nM 17-beta-estradiol (AID 1259244); also: nearly all actives have a fitted effect of over 50% in size
How it was run: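 Luminescence after ONE-Glo (30 min, room temperature) measured ERE-luciferase activity in VM7Luc4E2 cells treated 22 h with compound and 0.1 nM final 17beta-estradiol as stimulator.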

[4] = qHTS assay to identify small molecule HDAC inhibitors (AID 1259364);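 also: wild-type HCT-116 cells with endogenous class I/II HDAC activity; top concentration of the series differs between compounds; nearly all actives have a fitted effect of over 45% in size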
How it was run: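 HCT-116 (wild type), 1,500 cells/well, overnight; compound 2 hr 37C 5% CO2; HDAC-Glo I/II reagent 30 min RT; luminescence readout.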

[5] = qHTS assay to identify small molecule HDAC inhibitors - cell viability counter screen (AID 1259365); also: series mostly up to about 92 µM; nearly all actives have a fitted effect of over 50% in size
How it was run: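 Viability readout: CellTiter-Glo luminescence. Wild-type HCT-116 cells, 2hr compound treatment following overnight attachment at 37 C.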

[6] = qHTS assay to identify small molecule agonists of the sonic hedgehog signaling (Shh) pathway - cell viability counter screen (AID 1259366); also: nearly all actives have a fitted effect of over 50% in size
How it was run: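 Viability measured fluorometrically (CellTiter-Fluor, 1hr, 37C) in 3T3 Gli1-Luc reporter cells after 23hr compound exposure within a 24hr incubation at 37C/5% CO2.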

[7] = qHTS assay to identify small molecule antagonists of the sonic hedgehog signaling (Shh) pathway - cell viability counter screen (AID 1259367); also: nearly all actives have a fitted effect of over 55% in size
How it was run: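 Cytotoxicity was assessed in parallel with Shh reporter activity by measuring live-cell protease fluorescence (CellTiter-Fluor) in NIH/3T3 cells stably carrying Gli1-Luc, treated with compound under conditioned medium stimulation for 23 hr plus 1 hr reagent incubation.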

[8] = qHTS assay to identify small molecule agonists of the sonic hedgehog signaling (Shh) pathway (AID 1259368; calls by dose curve;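 also: NIH/3T3-derived 3T3Gli1-Luc cells carrying a stable Gli1-driven firefly luciferase reporter; series mostly up to about 92 µM; nearly all actives have a fitted effect of over 15% in size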)
How it was run: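 Read-out: firefly luciferase luminescence from a Gli1 response element reporter stably integrated in NIH/3T3-derived 3T3Gli1-Luc cells, measured 30 min at room temperature after reagent addition. Compound exposure lasted 24 hr at 37 C, 5% CO2.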

[9] = qHTS assay to identify small molecule antagonists of the sonic hedgehog signaling (Shh) pathway (AID 1259369; calls by dose curve; also: nearly all actives have a fitted effect of over 45% in size)
How it was run: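 Luminescence readout: firefly Luc under Gli1 response element in 3T3Gli1-Luc cells (NIH/3T3 clone). Antagonist mode, stimulation by conditioned medium; compound exposure 24hr at 37 C, 5% CO2.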

[10] = qHTS assay to identify small molecule agonists of the androgen receptor (AR) signaling pathway in the presence of an antagonist - cell viability counter screen (AID 1259379);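 also: MDA-kb2 human breast cancer cells carrying an MMTV luciferase reporter; series mostly up to about 92 µM; nearly all actives have a fitted effect of over 25% in size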
How it was run: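 Viability counter screen: CellTiter-Fluor fluorescence, measured in the same wells as the luciferase read-out. MDA-kb2 cells, 3,000/well, with nilutamide at 3.0uM final and compounds at 15 concentrations, 16 hr at 37C, 0% CO2.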

[11] = qHTS assay to identify small molecule agonists of the estrogen receptor beta (ER-beta) signaling pathway - cell viability counter screen (AID 1259380); also: nearly all actives have a fitted effect of over 30% in size
How it was run: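 Luminescence read-out (CellTiter-Glo, 30 min, room temp) taken in the same wells as the beta-lactamase reporter assay; ER-beta-UAS-bla HEK293T cells exposed to DMSO-dissolved compounds for 16 hr at 37C in 2% charcoal-stripped FBS medium.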

[12] = qHTS assay to identify small molecule antagonists of the estrogen receptor beta (ER-beta) signaling pathway - cell viability counter screen (AID 1259382); also: series mostly up to about 92 µM; nearly all actives have a fitted effect of over 55% in size
How it was run: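 Luminescent ATP read-out (CellTiter-Glo, 30 min, RT) taken in the same wells as the bla reporter assay. HEK293T ER-beta-UAS-bla cells in 2% charcoal-stripped FBS were exposed to compounds with 1nM E2 for 16 hr at 37C.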

[13] = target: Estrogen receptor (Homo sapiens) (UniProt P03372); test: qHTS assay to identify small molecule agonists of the estrogen receptor alpha (ER-alpha) signaling pathway in the presence of an antagonist (AID 1259383; calls by dose curve; also: top concentration of the series differs between compounds; nearly all actives have a fitted effect of over 15% in size)
How it was run: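 Luciferase luminescence (ONE-Glo, 30min at room temperature) measured in VM7Luc4E2 cells after 22hr compound exposure at 15 concentrations, with 10.0nM ICI-182,780 final present; cells express endogenous ER-alpha and carry four EREs upstream of luciferase.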

[14] = qHTS assay to identify small molecule agonists or antagonists of the thyroid stimulating hormone receptor (TSHR) signaling pathway - wild type cell line counter screen (AID 1259384; calls by dose curve)
How it was run: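 Wild-type HEK293 cells were plated 18 h at 37 C/5% CO2, pin-dosed with compound plus Ro20-1724 medium, held 30 min at room temperature, then given cAMP-d2 and anti-cAMP-cryptate; fluorescence was read after 1 h. Fifteen concentrations, triplicate.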

[15] = qHTS assay to identify small molecule phospholipidosis (PLD) inducers (AID 1259344; active = well fitted curve in the direction sought with a large enough effect; an effect the other way counts as inactive or inconclusive)
How it was run: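 Cells (HepG2, 900 per well) attach for 4 h, receive LipidTOX Red and compound together, incubate 24 h at 37 C, are fixed 30 min with paraformaldehyde/Hoechst, then imaged at one site per well.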

[16] = target: Estrogen receptor beta (Homo sapiens) (UniProt Q92731); test: qHTS assay to identify small molecule agonists of the estrogen receptor beta (ER-beta) signaling pathway (AID 1259377; active = well fitted activation curve with a large enough effect in the signal ratio in the repeat runs, not every such curve was filed as active; the % refers to the signal ratio)
How it was run: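 A UAS-controlled beta-lactamase reporter in ER-beta-UAS-bla HEK293T cells reports receptor activation. Compounds act for 16 hr at 37C in 2% charcoal-stripped serum, and a FRET substrate is read by fluorescence after 2 hours.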

[17] = target: Estrogen receptor beta (Homo sapiens) (UniProt Q92731); test: qHTS assay to identify small molecule antagonists of the estrogen receptor beta (ER-beta) signaling pathway (AID 1259378; active = well fitted inhibition curve with a large enough effect in the signal ratio in the repeat runs, not every such curve was filed as active; the % refers to the signal ratio)
How it was run: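 ER-beta-UAS-bla HEK293T (GripTite) cells in 2% charcoal-stripped FBS medium were preincubated 6 hr at 37C, dosed with compound, then stimulated with 1 nM E2 (final) for 16 hr; beta-lactamase reporter read by B/G FRET fluorescence after 2 hr substrate loading.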

[18] = target: Androgen receptor (Homo sapiens) (UniProt P10275); test: qHTS assay to identify small molecule antagonists of the androgen receptor (AR) signaling pathway using the MDA cell line in the presence of 0.5 nM R1881 (AID 1259243); also: nearly all actives have a fitted effect of over 50% in size
How it was run: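 MDA-kb2, MMTV-luc (AR/GR elements); 3,000 cells/well; cpd + 0.5 nM R1881 final; 16 hr 37C, 0% CO2; ONE-Glo 30 min RT; luminescence.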

[19] = target: Androgen receptor (Homo sapiens) (UniProt P10275); test: qHTS assay to identify small molecule agonists of the androgen receptor (AR) signaling pathway in the presence of an antagonist (AID 1259381; calls by dose curve; also: nearly all actives have a fitted effect of over 15% in size)
How it was run: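 Luciferase read-out (ONE-Glo, 30min room temperature) in MDA-kb2 MMTV-reporter cells; agonist mode run in presence of AR antagonist nilutamide, 3.0uM final. Compounds tested as 15-point series, 16hr exposure at 37C, 0% CO2.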
% is scaled to controls: 0 for no effect and ±100 for the full control effect.

Chain of Androgen receptor (Homo sapiens) (P10275 whole entry, looked up): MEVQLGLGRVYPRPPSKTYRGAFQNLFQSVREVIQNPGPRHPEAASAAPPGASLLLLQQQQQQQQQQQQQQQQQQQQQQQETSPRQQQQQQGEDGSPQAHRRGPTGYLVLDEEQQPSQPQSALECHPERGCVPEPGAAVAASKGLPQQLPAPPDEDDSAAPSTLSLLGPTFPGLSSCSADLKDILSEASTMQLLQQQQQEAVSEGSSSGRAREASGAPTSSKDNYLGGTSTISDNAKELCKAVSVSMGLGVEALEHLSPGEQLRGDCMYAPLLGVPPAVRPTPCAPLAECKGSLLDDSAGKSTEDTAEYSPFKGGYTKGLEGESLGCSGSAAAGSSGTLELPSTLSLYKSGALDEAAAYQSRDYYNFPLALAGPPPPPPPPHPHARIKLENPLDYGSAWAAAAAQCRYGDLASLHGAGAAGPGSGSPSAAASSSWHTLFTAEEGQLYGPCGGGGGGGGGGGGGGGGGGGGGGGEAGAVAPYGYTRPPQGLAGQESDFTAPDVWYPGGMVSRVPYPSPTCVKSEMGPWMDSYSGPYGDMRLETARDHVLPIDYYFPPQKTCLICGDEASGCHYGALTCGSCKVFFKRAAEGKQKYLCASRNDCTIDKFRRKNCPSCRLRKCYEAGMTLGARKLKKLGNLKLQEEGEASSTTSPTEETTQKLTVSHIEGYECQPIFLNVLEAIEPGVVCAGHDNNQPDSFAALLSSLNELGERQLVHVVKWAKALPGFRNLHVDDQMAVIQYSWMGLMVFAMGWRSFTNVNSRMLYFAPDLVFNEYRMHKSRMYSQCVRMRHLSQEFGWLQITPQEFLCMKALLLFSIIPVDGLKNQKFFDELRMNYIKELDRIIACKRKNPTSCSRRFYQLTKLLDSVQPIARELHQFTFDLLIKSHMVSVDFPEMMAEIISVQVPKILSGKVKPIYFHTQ
Chain of Estrogen receptor beta (Homo sapiens) (Q92731 whole entry, looked up): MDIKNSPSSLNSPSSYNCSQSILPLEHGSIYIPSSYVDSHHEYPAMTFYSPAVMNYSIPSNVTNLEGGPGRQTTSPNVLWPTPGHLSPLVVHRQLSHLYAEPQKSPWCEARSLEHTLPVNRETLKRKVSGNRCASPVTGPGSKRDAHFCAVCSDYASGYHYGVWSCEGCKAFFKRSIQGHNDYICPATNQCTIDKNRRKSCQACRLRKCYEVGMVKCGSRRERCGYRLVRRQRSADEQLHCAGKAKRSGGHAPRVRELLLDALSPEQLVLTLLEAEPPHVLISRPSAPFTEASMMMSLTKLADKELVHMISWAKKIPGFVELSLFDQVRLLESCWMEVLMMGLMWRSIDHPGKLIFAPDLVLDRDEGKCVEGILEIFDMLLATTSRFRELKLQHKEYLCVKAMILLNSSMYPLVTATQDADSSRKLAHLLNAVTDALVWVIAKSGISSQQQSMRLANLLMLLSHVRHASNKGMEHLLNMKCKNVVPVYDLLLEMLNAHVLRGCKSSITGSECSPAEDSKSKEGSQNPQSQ
Chain of Estrogen receptor (Homo sapiens) (P03372 whole entry, looked up): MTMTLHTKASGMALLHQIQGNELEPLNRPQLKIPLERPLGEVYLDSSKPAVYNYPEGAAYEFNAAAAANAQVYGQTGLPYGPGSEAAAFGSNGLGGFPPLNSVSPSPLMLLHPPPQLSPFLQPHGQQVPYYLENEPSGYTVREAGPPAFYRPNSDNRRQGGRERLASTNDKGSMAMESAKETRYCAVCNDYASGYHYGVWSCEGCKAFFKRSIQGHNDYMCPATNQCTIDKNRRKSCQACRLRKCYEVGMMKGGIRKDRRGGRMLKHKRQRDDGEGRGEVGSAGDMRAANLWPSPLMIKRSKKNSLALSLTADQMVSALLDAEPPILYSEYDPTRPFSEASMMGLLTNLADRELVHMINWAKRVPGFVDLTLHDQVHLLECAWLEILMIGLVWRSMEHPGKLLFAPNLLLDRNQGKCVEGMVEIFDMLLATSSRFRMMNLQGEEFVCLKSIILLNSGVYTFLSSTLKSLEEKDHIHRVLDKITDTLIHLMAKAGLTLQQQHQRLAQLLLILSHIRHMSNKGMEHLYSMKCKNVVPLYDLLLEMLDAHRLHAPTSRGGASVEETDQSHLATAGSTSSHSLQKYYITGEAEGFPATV

CC(C)(C)c1n[nH]c(=S)n(N)c1=O
inactive: outcome [1] | outcome [2] | Potency [3] | Potency [4] | outcome [5] | Potency [6] | Potency [7] | outcome [8] | Potency [9] | Potency [10] | Potency [11] | outcome [12] | outcome [13] | outcome [14]

N[C@@H](COP(=O)(O)O)C(=O)O
inactive: cytotoxicity increase [1] 3.11% [at 15.8 µM] | viability change, negative = cytotoxic [2] 4.56% [at 19 µM] | outcome [15] | activity change, negative = inhibition [4] -0.0158% [at 19 µM] | activity change, negative = cytotoxicity [5] 0.384% [at 19 µM] | viability change, negative = cytotoxic [6] -4.16% [at 19 µM] | viability change, negative = cytotoxic [7] 5.61% [at 19 µM] | activity change [8] -1.5% [at 18.9 µM] | activity change, negative = inhibition [9] 28.3% [at 19 µM] | activation [16] 0.272% [at 19 µM] | activity, negative = inhibition [17] 18.6% [at 19 µM] | activity change, negative = cytotoxicity [10] -2.46% [at 19 µM] | activity change, negative = cytotoxicity [11] 5.8% [at 19 µM] | activity change, negative = cytotoxicity [12] 9.58% [at 19 µM] | cAMP activity change [14] 0.501% [at 18.9 µM]

CC(C)C[C@H](NC(=O)CNC(=O)[C@H](Cc1ccc(O)cc1)NC(=O)[C@H](CO)NC(=O)[C@H](Cc1c[nH]c2ccccc12)NC(=O)[C@H](Cc1cnc[nH]1)NC(=O)[C@@H]1CCC(=O)N1)C(=O)N[C@@H](CCCN=C(N)N)C(=O)N1CCC[C@H]1C(=O)NCC(N)=O (stereo in doubt)
inactive: outcome [1] | outcome [2] | outcome [15] | Potency [4] | outcome [5] | Potency [6] | Potency [7] | outcome [8] | Potency [9] | Potency [16] | outcome [17] | Potency [10] | outcome [12]

CCC(CC)CO
inactive: outcome [1] | outcome [2] | Potency [18] | Potency [3] | Potency [4] | outcome [5] | Potency [6] | Potency [7] | outcome [8] | Potency [9] | Potency [10] | Potency [11] | outcome [12] | outcome [13] | outcome [14]

C[Si](C)(C)C
inactive: outcome [1] | outcome [2] | Potency [4] | outcome [5] | Potency [6] | Potency [7] | outcome [8] | Potency [10] | Potency [11] | outcome [12] | outcome [14]

C#CC(C)N(C)C(=O)Nc1ccc(Cl)cc1 (configuration not stated)
inactive: outcome [1] | outcome [2] | Potency [18] | outcome [5] | Potency [6] | Potency [7] | outcome [8] | Potency [9] | Potency [16] | outcome [17] | Potency [10] | Potency [19] | outcome [12]

CCCCCCCCC(=O)Cl
inactive: outcome [1] | outcome [2] | Potency [3] | Potency [4] | outcome [5] | Potency [6] | Potency [7] | outcome [8] | Potency [9] | Potency [10] | Potency [11] | outcome [12] | outcome [13]

CCOC(=O)/C=C/c1ccccc1
inactive: outcome [1] | outcome [2] | Potency [3] | Potency [4] | outcome [5] | Potency [6] | Potency [7] | outcome [8] | Potency [9] | Potency [10] | Potency [11] | outcome [12] | outcome [14]

COC(=O)[C@@H]1[C@H]2C[C@H]3c4[nH]c5ccccc5c4CCN3C[C@@H]2CC[C@@H]1O
inactive: outcome [1] | outcome [2] | Potency [3] | outcome [15] | Potency [4] | outcome [5] | Potency [6] | Potency [7] | outcome [8] | Potency [16] | Potency [10] | Potency [11] | outcome [12] | outcome [13] | outcome [14]
